Test results from ChEMBL document CHEMBL3988442, “University of Dundee, Small-Polar-MMV Screening Library” (2021).
In all, about 48,000 compounds went through this assay and about 13,000 (27%) showed an effect of 50% or more. This is one part of the list.

System: Wolbachia pipientis
Test: Anti-Wolbachia Cell-Based Screen
Type: functional
Design: scale not given: in the data most compounds retested in dose-response had high values
Conditions: 5 µM

Structure (SMILES) | Percent Effect [%]
CN1CCN(c2cc(CCNC(=O)C3CCC3)nc(C3CC3)n2)CC1 | -16.77
CC(C)C(C)(C#N)NC(=O)Cn1cc(I)cn1 (configuration not stated) | 3.38
CN(Cc1ccon1)C1CCN(c2cccc(-c3cscn3)c2)CC1 | -11.17
Cc1nc(C)c(CN2CCC(N(C)Cc3noc(C4CC4)n3)C2)s1 (configuration not stated) | 84.99
CN(C)C(=O)CN1C[C@@H]2CC[C@H](C1)N(Cc1c(F)cccc1Cl)C2 | -24.65
COc1cc(C)c(C(C)Nc2ncc(C(N)=O)cc2Cl)cc1OC (configuration not stated) | -11.51
CN(C)c1cc2c(nn1)CCN(C(=O)C1CCc3ccccc31)C2 (configuration not stated) | -4.6
CC(C)C(O)CNC(=O)Nc1ccc(F)c(Cl)c1 (configuration not stated) | 4.966
CN1CCOC[C@H]1c1nc(-c2ccc(F)cc2F)c[nH]1 | 2.014
CC(C)(C)CC(=O)N1[C@@H](c2ccco2)[C@@H](CO)C[C@]12CCCCNC2=O | 102.1
COc1ccc(-c2nc(CN3CCc4c(ncn4C)C3)cs2)cc1 | 30.48
Cc1cc(C[C@@H]2CCC[C@H]2NCc2cc(C)c(O)c(C)c2)on1.O=C(O)CC(O)(CC(=O)O)C(=O)O | -7.471
CSc1ccsc1C(=O)N1CCN(CC(C)(C)O)CC1 | 6.232
Cc1nnc([C@H]2C[C@H]3CN(C(=O)Cc4ccc(F)cc4)CC[C@@H]3O2)o1 | -15.1
CC(=O)N1CCO[C@@H]2CN(S(=O)(=O)c3ccc(F)cc3)CC[C@@H]2C1 | 115.5
O=c1ccc(-n2ccnc2)nn1CCNS(=O)(=O)c1ccccc1Cl | -3.668
COCc1nc(CNC2CSCCSC2)no1 | 8.788
COCc1ccc(C(=O)N2CCC(Oc3ccccc3)(C(=O)O)CC2)o1 | -4.026
Cn1cnnc1S(=O)(=O)C1CCN(C(=O)c2ccco2)CC1 | 9.772
COc1cc(C#N)ccc1OCCN1CCC(n2ccnc2)CC1 | 7.917
Cn1nnc2c1C(COCC1CC1)CN(C(=O)[C@H]1CCCO1)C2 (some centres not stated) | 10.79
Cc1nccc(CNS(=O)(=O)N(C)Cc2ccc(Cl)cc2)n1 | -3.155
c1cn(-c2ccc(CN3CCCC3)cc2)c(-c2cc3n(n2)CCNC3)n1 | 4.696
O=c1cc(CNCc2ccc3c(c2)OCO3)nc2ccc(Br)cn12 | 115.5
Cc1nc(CCNc2nc(N(C)C)nc3c2CCCC3)cc(=O)[nH]1 | 13.62
O=C(c1cc(-n2cccn2)ccn1)N1CCOc2ccc(F)cc21 | 11.86
N#Cc1ccc(CN2CCCC3(Cc4ccccc4CNC3=O)C2)cc1 (configuration not stated) | 129.6
